Measured values as given in PubChem BioAssay (Tox21).
Values joined by “and” are separate entries in the source; they are usually repeats but may differ in a detail not shown here. Equal values may be shown once. A number with no mark means an inactive call. Where a call stands in place of a potency, no number is given. Active and inactive are the calls of the source. Unless noted, calls come from the whole dose curve; as a rule, active = well fitted curve in the direction sought with a large enough effect in the repeat runs; inconclusive = weak or mixed curves; inactive = no such curve, though single readings can be large; an effect the other way counts as inactive or inconclusive.

Columns and labels:
[1] = qHTS assay to identify small molecule antagonists of the thyroid receptor (TR) signaling pathway - cell viability counter screen (AID 743064); details: GH3.TRE-Luc viability, CellTiter-Fluor, 24 h; series mostly up to 70.3 µM; note: nearly all actives have a fitted effect of over 50% in size; note: potency is the fitted concentration of half-maximal effect
In short: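 Viability of T3-stimulated (1 nM final) GH3.TRE-Luc cells is measured by CellTiter-Fluor fluorescence after 23.5 h compound exposure at 37 °C plus 30 min reagent incubation.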

[2] = target: Estrogen receptor (Homo sapiens) (UniProt P03372); assay: qHTS assay to identify small molecule antagonists of the estrogen receptor alpha (ER-alpha) signaling pathway (AID 743069; active = well fitted curve in the direction sought with a large enough effect in the signal ratio in the repeat runs, not every such curve was filed as active; inconclusive = weak or mixed curves, or effect the other way; inactive = no such curve, though single readings can be large or run the other way; the % refers to the signal ratio; note: potency is the fitted concentration of half-maximal effect); details: HEK293 ER-alpha-UAS-bla, beta-lactamase ratio, antagonist mode; series mostly up to 69.4 µM
In short: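 Antagonist mode: compounds in DMSO were co-added with 17beta-estradiol to ER-alpha-bla HEK293 cells (2% charcoal-stripped serum) and left 18 h at 37C. Reporter inhibition was measured as FRET fluorescence after 2 h LiveBLAzer substrate at room temperature.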

[3] = qHTS assay to identify small molecule antagonists of the estrogen receptor alpha (ER-alpha) signaling pathway - cell viability counter screen (AID 743074; calls by dose curve;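 note: HEK293 cells carrying ER-alpha-UAS-bla reporter stimulated with 17beta-estradiol; nearly all actives have a fitted effect of over 45% in size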); details: ERalpha-bla HEK293 viability, CellTiter-Glo luminescence, 18 h; series mostly up to 69.4 µM
[4] = target: Estrogen receptor (Homo sapiens) (UniProt P03372); assay: qHTS assay to identify small molecule agonists of the estrogen receptor alpha (ER-alpha) signaling pathway (AID 743075; calls by dose curve;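 note: HEK293 GripTite cells with ER-alpha and UAS-driven beta-lactamase reporter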); details: HEK293 ER-alpha-UAS-bla, beta-lactamase FRET ratio, 18 h; series mostly up to 70.1 µM
[5] = target: Estrogen receptor (Homo sapiens) (UniProt P03372); assay: qHTS assay to identify small molecule agonists of the estrogen receptor alpha (ER-alpha) signaling pathway using the BG1 cell line (AID 743079); details: BG1Luc4E2 cells, ERE-luciferase agonist, 22 h; series mostly up to 70.3 µM; note: nearly all actives have a fitted effect of over 20% in size; note: potency is the fitted concentration of half-maximal effect
[6] = qHTS assay to identify small molecule antagonists of the estrogen receptor alpha (ER-alpha) signaling pathway using the BG1 cell line (AID 743080; calls by dose curve; note: nearly all actives have a fitted effect of over 25% in size); details: BG1Luc4E2 ERE-luciferase antagonist mode, luminescence; series mostly up to 70.3 µM
In short: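 Antagonist mode: compounds in DMSO were pinned onto BG1-Luc-4E2 cells alongside 17beta-estradiol agonist, incubated 21.5 h, and ERE-driven luciferase measured with ONE-Glo. Cytotoxicity was multiplexed using CellTiter-Fluor fluorescence.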

[7] = qHTS assay to identify small molecule antagonists of the estrogen receptor alpha (ER-alpha) signaling pathway using the BG1 cell line - cell viability counter screen (AID 743081); details: BG1Luc4E2 viability, CellTiter-Fluor, 22 h; series mostly up to 70.3 µM;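 note: compound given together with 17beta-estradiol as the ER stimulus; nearly all actives have a fitted effect of over 45% in size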; note: potency is the fitted concentration of half-maximal effect
[8] = target: Aromatase (Homo sapiens) (UniProt P11511); assay: qHTS assay to identify aromatase inhibitors (AID 743083); details: MCF-7 aro ERE, testosterone-driven ERE luciferase, 24 h; series mostly up to 70.3 µM; note: nearly all actives have a fitted effect of over 55% in size; note: potency is the fitted concentration of half-maximal effect
[9] = system: thyroid hormone receptor (rat, GH3 cells); assay: qHTS assay to identify small molecule agonists of the thyroid receptor (TR) signaling pathway (AID 743066; calls by dose curve); details: GH3.TRE-Luc cells, TR agonist luciferase, 24 h; series mostly up to 83.9 µM
[10] = qHTS assay to identify small molecule antagonists of the thyroid receptor (TR) signaling pathway (AID 743065); details: GH3.TRE-Luc, T3-stimulated luciferase inhibition, 23.5 h; series mostly up to 70.3 µM; note: nearly all actives have a fitted effect of over 55% in size; note: potency is the fitted concentration of half-maximal effect
In short: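 Antagonism measured as loss of luciferase signal in GH3 cells stably carrying a TRE-luciferase reporter, co-treated with compound and T3 (1 nM final) for 23.5 h at 37 C. Viability was read in the same well by CellTiter-Fluor.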

Chain of Aromatase (Homo sapiens) (P11511 whole entry, looked up): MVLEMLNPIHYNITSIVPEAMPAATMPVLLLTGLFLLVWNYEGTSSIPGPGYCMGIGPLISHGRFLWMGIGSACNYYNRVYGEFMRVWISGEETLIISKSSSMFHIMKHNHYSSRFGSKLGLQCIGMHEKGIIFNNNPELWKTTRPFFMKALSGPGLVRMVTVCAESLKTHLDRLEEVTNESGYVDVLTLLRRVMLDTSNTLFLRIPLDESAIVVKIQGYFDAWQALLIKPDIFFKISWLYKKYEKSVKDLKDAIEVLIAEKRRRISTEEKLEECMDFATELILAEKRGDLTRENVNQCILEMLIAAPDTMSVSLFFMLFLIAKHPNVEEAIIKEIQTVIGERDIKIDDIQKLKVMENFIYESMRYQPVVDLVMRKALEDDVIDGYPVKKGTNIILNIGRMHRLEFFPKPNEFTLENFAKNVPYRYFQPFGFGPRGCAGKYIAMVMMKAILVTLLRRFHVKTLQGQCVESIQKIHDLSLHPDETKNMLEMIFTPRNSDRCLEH
Chain of Estrogen receptor (Homo sapiens) (P03372 whole entry, looked up): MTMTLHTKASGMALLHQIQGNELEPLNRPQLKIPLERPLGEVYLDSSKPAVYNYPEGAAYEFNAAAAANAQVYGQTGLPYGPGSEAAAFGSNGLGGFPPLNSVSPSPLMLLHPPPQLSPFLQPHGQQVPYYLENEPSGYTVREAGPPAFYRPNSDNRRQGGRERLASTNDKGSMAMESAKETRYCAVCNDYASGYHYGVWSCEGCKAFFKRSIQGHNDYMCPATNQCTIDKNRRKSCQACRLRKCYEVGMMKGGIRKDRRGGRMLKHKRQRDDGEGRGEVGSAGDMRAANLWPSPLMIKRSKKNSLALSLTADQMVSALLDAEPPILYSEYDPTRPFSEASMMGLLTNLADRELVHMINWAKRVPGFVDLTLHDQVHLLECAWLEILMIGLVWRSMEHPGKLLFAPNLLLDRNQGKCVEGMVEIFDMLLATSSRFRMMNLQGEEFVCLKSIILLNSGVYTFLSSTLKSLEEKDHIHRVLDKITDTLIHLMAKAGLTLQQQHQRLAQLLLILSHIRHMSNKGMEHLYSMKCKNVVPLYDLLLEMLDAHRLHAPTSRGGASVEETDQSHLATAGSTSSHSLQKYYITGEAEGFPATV

Structure (SMILES)	Potency [1]	Potency [2]	outcome [3]	Potency [4]	Potency [5]	Potency [6]	Potency [7]	Potency [8]	outcome [9]	Potency [10]
Nc1ncnc2c1ncn2[C@@H]1O[C@H](CO)[C@@H](O)[C@H]1O	inactive	inactive	inactive	inactive	inactive	inactive	inactive	inactive		
O=C(O)c1ccc2cc(O)ccc2c1	inactive	inactive	inactive	inactive		inactive	inactive	inactive	inactive	
CCCCCCCCCCCCCCCCN		inactive	inactive	inactive	inactive	inactive	inactive	inactive	inactive	inactive
COc1ccc(/C=C/S(=O)(=O)NC(=O)c2ccc(C)cc2Cl)cc1	inactive						inactive	inactive		
O=C(OCCCCCOC(=O)c1ccccc1)c1ccccc1	inactive	inactive	inactive	inactive			inactive	inactive	inactive	
CC(C)C[C@H](NC(=O)[C@H](Cc1ccccc1)NC(=O)c1cnccn1)B(O)O	18.8 nM (active) and 11.9 nM (active)	0.0674 µM [inconclusive] (active)	inactive				1.06 µM (active) and 668 nM (active)	21.1 nM (active) and 15 nM (active)		
C/C(=C\C(C)CC(C)CC(C)C)C1CC(=O)OC1=O (configuration not stated)	inactive		inactive	inactive	inactive		inactive	inactive	inactive	
C=CC(C)(O)CC/C=C(/C)CCC=C(C)C (configuration not stated)	inactive		inactive				inactive		inactive	
O=C(O)c1cccnc1Nc1cccc(C(F)(F)F)c1	inactive		inactive	inactive	inactive	inactive	inactive	inactive	inactive	
CC(C)CCCCCCCOC(=O)c1ccc(C(=O)OCCCCCCCC(C)C)c(C(=O)OCCCCCCCC(C)C)c1	inactive		inactive				inactive	inactive	inactive	
Cc1cc(SC2=C(O)C[C@@](CCc3ccc(N)cc3)(C(C)C)OC2=O)c(C(C)(C)C)cc1CO	inactive		inactive				inactive	inactive	inactive	
CC(C)C/C=C(\C=O)c1ccccc1		inactive	inactive	inactive	61.1 µM (active)	inactive	inactive	inactive	inactive	inactive
Nc1ccc(F)cc1F	inactive	inactive	inactive	inactive	inactive		inactive	inactive		
CCCCOC(=O)C(C)Oc1ccc(Oc2ccc(C(F)(F)F)cn2)cc1 (configuration not stated)	inactive		inactive	inactive	inactive		inactive		inactive	
CCCOC(C)=O		inactive	inactive	inactive	inactive	inactive	inactive	inactive	inactive	inactive
OCC(O)c1ccccc1 (configuration not stated)		inactive	inactive	inactive	inactive	inactive	inactive	inactive	inactive	inactive
Cc1ccc(S(=O)(=O)NC(=O)NC2CCCC2)cc1	inactive		inactive				inactive	inactive	inactive	
CS(C)=O	inactive		inactive				inactive	inactive	inactive	
Sc1nc(S)nc(S)n1	inactive		inactive				inactive	inactive	inactive	
CC(C)(C)N		inactive	inactive	inactive	inactive	inactive	inactive	inactive	inactive	inactive
CCCCCCCCCC(C)C=O (configuration not stated)	inactive		inactive				inactive	inactive	inactive	
Cc1cc(N)n(-c2ccccc2)n1	inactive	inactive	inactive	inactive			inactive	inactive	inactive	
NCCOCCOCCN	inactive		inactive				inactive	inactive	inactive	
O=[N+]([O-])c1ccccc1CCO	inactive		inactive				inactive	inactive	inactive	

Structure (SMILES)	Potency [1]	Potency [2]	outcome [3]	Potency [4]	Potency [5]	Potency [6]	Potency [7]	Potency [8]	outcome [9]	Potency [10]
O=C1c2ccccc2C(=O)c2c1ccc(O)c2O	inactive		inactive				inactive	inactive	inactive	
CC(O)CN (configuration not stated)	inactive	inactive	inactive	inactive	inactive		inactive	inactive		
N#C[C@@H]1CC(F)(F)CN1C(=O)CNC1CC2CCC(C1)N2c1ncccn1 (some centres not stated)	inactive	inactive	inactive	inactive	inactive		inactive	inactive		
CCOC(C)OCC	inactive		inactive				inactive	inactive		
Cc1ccccc1CCO		inactive	inactive	inactive	inactive		inactive	inactive	inactive	inactive
c1ccc(-c2ccc(-c3ccccc3)cc2)cc1		inactive	inactive	inactive	0.791 µM (active)		inactive		inactive	inactive
c1ccc(CN(Cc2ccccc2)Cc2ccccc2)cc1			inactive				inactive	inactive	inactive	inactive
CCOC(=O)CC(O)(CC(=O)OCC)C(=O)OCC		inactive	inactive	inactive	inactive		inactive	inactive	inactive	inactive
Clc1nc2ccccc2nc1Cl		inactive	inactive	inactive	inactive		inactive	inactive	inactive	inactive
CCC(C)CCCC(C)(C)O (configuration not stated)			inactive				inactive	inactive	inactive	inactive
O=C(N[C@@H](Cc1ccccc1)[C@@H](O)C(=O)N1C[C@@H](O)[C@@H](O)C1)c1cc2cc(Cl)ccc2[nH]1			inactive	inactive			inactive	inactive	inactive	61.1 µM (active)
O=Cc1ccc([N+](=O)[O-])cc1		inactive	inactive	inactive	30.8 µM (active)	inactive	inactive	inactive	inactive	inactive
O=C1CCCN1CCO		inactive	inactive	inactive	inactive	inactive	inactive	inactive	inactive	inactive
C[C@H]1C[C@H]2[C@@H]3CCC4=CC(=O)C=C[C@]4(C)[C@@]3(F)[C@@H](O)C[C@]2(C)[C@@]1(O)C(=O)COP(=O)(O)O			inactive	inactive	inactive		inactive	inactive	inactive	inactive
OCCCO		inactive	inactive	inactive	inactive	inactive	inactive	inactive	inactive	inactive
Cc1c(Nc2ncccc2C(=O)O)cccc1C(F)(F)F			inactive				inactive		inactive	2.85 µM (active)
CCC(=O)O[C@@H]1C[C@H]2CC[C@]1(C)C2(C)C			inactive				inactive	inactive	inactive	inactive
CC(C)=CCC[C@H](C)CCO		inactive	inactive	inactive	inactive		inactive	inactive	inactive	inactive
O=C(OCCOCCOCCOC(=O)c1ccccc1)c1ccccc1		inactive	inactive	inactive	inactive	inactive	inactive	inactive	inactive	inactive
CCC[Si](OC)(OC)OC		inactive	inactive	inactive	inactive	inactive	inactive	inactive	inactive	inactive
CCOc1cc(OCC)c(C(C)=O)cc1OCC			inactive	inactive		inactive		26.8 µM (active)	inactive	inactive
O=C(O)c1ccc2c(c1)nc(C(=O)NC1CCN(C3CC3)CC1)n2Cc1cc(-c2ccc(Cl)s2)on1			inactive	inactive	inactive	inactive	inactive	inactive	inactive	inactive
O=C(O)c1ccc(O)c(O)c1		inactive	inactive	inactive	inactive	inactive	inactive	inactive	inactive	inactive
O=C(O)c1cc(C(=O)O)cc([N+](=O)[O-])c1			inactive				inactive	inactive	inactive	inactive
